Screening data: PubChem, The Scripps Research Institute Molecular Screening Center
Most compounds without a hit are left out; they make up all but 4.6% or so of the library.
ssDAF-12 act: S. stercoralis DAF-12 activation, primary screen. HEK293 ssDAF-12/GRIP1 lit1-tk-luc reporter, luminescence; % of 3 µM dafachronic acid response. activation, % at 6.8 µM. hit rate 1% among 370,000;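 active = activation above the mean over all tested compounds plus 3 SD, cut at about 0.9% in these data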;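 note: 0% = DMSO-only wells and 100% = 3 µM delta7-dafachronic acid wells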
Wee1 degr inh: blocks degradation of human Wee1 kinase; HeLa Luc-Wee1K328M stability, luciferase luminescence; 100% = proteasome inhibitor MG132 effect; reporter increase, % at 5 µM; hit rate 1.2% among 220,000; AID 1321;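 active = activation above the mean of all tested compounds plus 3 SD, set per screening run, cut at about 8.8% in these data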;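 note: cells exposed to compound for 20 h before luminescence read; 0% = DMSO alone and 100% = MG132 at 30 µM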
DAX1 inh-1: blocks DAX1 repression of SF-1 activated StAR promoter | inhibition, % at 6.8 µM | hit rate 1.1% among 370,000 | HEK293T StAR-luciferase reporter, SF-1/DAX-1 repression relief | AID 652010;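 active = inhibition above the mean over all tested compounds plus 3 SD, cut at about 3.6% in these data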;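 note: 0% = DAX-1 cells with DMSO and 100% = cells lacking DAX-1 with DMSO; higher inhibition means more luminescence from relief of DAX-1 repression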
DAX1 inh-2: inhibitors of human orphan nuclear receptor DAX1 (NR0B1); P51843; HEK293 Gal4-DAX1 luciferase reporter, luminescence; inhibition, % at 6.75 µM; hit rate 0.99% among 340,000; AID 504766;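 active = inhibition above the mean over all tested compounds plus 3 SD, cut at about 4.2% in these data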;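 note: 0% = DAX1-transfected cells with DMSO and 100% = empty-vector control cells with DMSO; inhibition shows as a rise in luminescence from relieved DAX1 repression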
Target sequence (P51843 207-470 limits assumed): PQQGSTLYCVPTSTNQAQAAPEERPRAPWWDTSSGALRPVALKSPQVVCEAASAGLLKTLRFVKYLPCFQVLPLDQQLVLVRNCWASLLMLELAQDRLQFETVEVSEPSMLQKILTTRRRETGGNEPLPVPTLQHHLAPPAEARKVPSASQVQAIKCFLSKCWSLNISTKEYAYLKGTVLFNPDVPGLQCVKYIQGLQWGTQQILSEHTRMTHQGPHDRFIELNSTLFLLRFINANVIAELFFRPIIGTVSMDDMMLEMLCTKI
hcDAF-12 act: activators of H. contortus DAF-12 nuclear receptor; activation, % at 6.8 µM; AID 652067; HEK293 hcDAF-12 lit1-tk-luc reporter, luminescence; 0% DMSO, 100% Δ7-dafachronic acid; hit rate 1.4% among 370,000;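 active = activation above the mean of all tested compounds plus 3 SD, cut at about 5.5% in these data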;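 note: 100% = response to 3 µM Δ7-dafachronic acid high control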
hgDAF12 agonist: activates the H. glycines DAF-12 receptor ligand-binding domain; HEK293 GAL4-hgDAF12 UAS-luciferase reporter, agonist luminescence; normalized to butyrate control; activation, % at 6.8 µM; hit rate 1.8% among 370,000; AID 687014;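 active = activation above a cutoff set at the mean of all screened compounds plus 3 SD, cut at about 10% in these data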;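 note: 0% = DMSO wells and 100% = sodium butyrate wells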
Starred values were filed as active, the others as inactive; . = no result shown.

SMILES	ssDAF-12 act	Wee1 degr inh	DAX1 inh-1	DAX1 inh-2	hcDAF-12 act	hgDAF12 agonist
CCOC(=O)C1CCCN(C(=O)c2ccc3oc(CCc4ccccc4)nc3c2)C1 (centres undefined)	-1	.	0	0	0	8
Cc1ccc(N=Nc2cc(C)ccc2O)c(C)c1	0	.	1	-2	1	2
CCOC(=O)CN1C(=O)N(c2ccc(OC)cc2)[C@H]2CC3c4ccccc4C[C@]3(C)[C@@H](C(=O)N(C)C3CCCCC3)C[C@H]21 (some centres undefined)	-2	.	-2	.	-2	-5
Cc1ccc(S(=O)(=O)N(C)c2ccc(C(=O)Nc3ccccn3)cc2)cc1	-2	.	1	-2	1	1
O=S1(=O)CC(N2CCN(Cc3ccccc3F)CC2)CN1Cc1cn(Cc2cccc(Cl)c2)nn1 (centres undefined)	-2	.	-3	.	-3	-4
COc1ccccc1/C=C/C(=O)NCCC1=CCCCC1	0	1	3	1	2	12*
CCc1ccc2c(COC(=O)c3n[nH]c4ccccc34)cc(=O)oc2c1	0	-2	1	-1	3	5
Cc1ccc2nc(Cl)cc(=O)n2c1	-1	.	-2	0	-1	0
COC(=O)[C@H]1C[C@@]2(N3CCCCC3)c3ccccc3N[C@H]2N1S(=O)(=O)c1ccc([N+](=O)[O-])cc1	-1	.	-1	.	-2	4
COc1ccc(OC)c(CN2CCN(C(=O)c3ccc(S(=O)(=O)N4CCCCCC4)cc3)CC2)c1	-2	.	0	0	1	0
O=C(CCCCCNC(=O)N1CCn2c1nc1ccccc12)N[C@@H](Cc1ccccc1)C(=O)O	0	.	1	4.5*	0	2
COc1ccc(NC(=O)COC(=O)c2c(C)noc2C)cc1Cl	-1	.	0	1	-1	-2
C[C@@H]1CN([C@@H](C)CO)C(=O)c2cc(Br)cnc2O[C@H]1CN(C)C(=O)c1ccccc1F	-1	.	0	1	1	-4
Cc1ccc(S(C)(=O)=O)cc1C(=O)Nc1ccc(S(=O)(=O)Nc2nccs2)cc1	-1	.	-1	1	-1	-1
CCOc1ccc(-c2cc(C(=O)O)c3ccccc3n2)cc1	0	0	3	-1	5	11*
O=C(Nc1nc2ccc([N+](=O)[O-])cc2s1)c1ccco1	0	-1	4.2*	.	2	8
O=C(NCCN1CCC(n2c(=O)[nH]c3ccccc32)CC1)c1cccc(Cl)c1	-1	.	0	.	-1	19*
O=C(Oc1oc(-c2ccco2)nc1C=Nc1ccccc1)c1ccoc1	-1	9.0*	2	2	1	1
Nc1nnc(/C=C/c2ccccc2Cl)s1	-1	-2	1	1	3	12*
CC1(C)Cc2c(sc3nc(C4CCCCC4)n(N)c(=O)c23)CO1	-1	-1	0	1	0	1
COc1ccc(-c2nnc(N(C)C(=O)C3CCCO3)s2)cc1 (centres undefined)	0	1	1	1	3	13*
CC(C)(C)NC(=O)C(Cc1ccccc1)NS(=O)(=O)c1ccc2c(c1)CCC(=O)N2 (centres undefined)	-1	3	0	0	0	0
CNC(=S)Nc1ccc(C)cc1	0	-2	0	0	1	5
Cc1ccccc1-c1nnc(SCc2ccccc2F)o1	0	-1	3.9*	4.3*	6.4*	13*
Cc1ccc(C)c(NC2CCCCC2NS(=O)(=O)c2ccccc2)c1 (centres undefined)	-1	.	4.2*	0	-1	-1
SMILES	ssDAF-12 act	Wee1 degr inh	DAX1 inh-1	DAX1 inh-2	hcDAF-12 act	hgDAF12 agonist
CN(C)/N=C/c1c(O)ccc2ccccc12	-1	0	0	0	0	-2
N/C(=N\OC(=O)c1ccc([N+](=O)[O-])cc1Cl)c1ccccn1	1.1*	.	0	-7	6.1*	9
Cn1c(N)c(C(=O)COC(=O)C2Cc3ccccc3CN2S(C)(=O)=O)c(=O)n(C)c1=O (centres undefined)	-1	.	0	0	1	-2
COCCNc1nnc(SC(C)C(=O)Nc2ccc(-c3nc4ccc(C)cc4s3)cc2)s1 (centres undefined)	0	6	2	0	3	9
C[C@@H]1CN([C@H](C)CO)S(=O)(=O)c2ccc(C#CC3CCCC3)cc2O[C@H]1CN(C)C(=O)Cc1ccccc1	-2	.	-3	-2	0	-1
CCC(c1nnnn1-c1ccc2c(c1)OCCO2)N1CCc2ccccc2C1 (centres undefined)	-1	.	0	.	-3	6
CC1(C)Cc2nc3[nH]c(=S)[nH]c(=O)c3cc2CO1	-1	-2	1	4.8*	0	1
O=C(CCCCCNc1nc(=S)[nH]c2ccccc12)NCCc1ccccc1	-1	1	-1	0	0	3
OC[C@@H]1CN(Cc2ccc(-c3ccccc3)cc2)C[C@H](n2cnc3c(N4CCOCC4)ncnc32)O1	-2	.	-3	.	-2	-4
Cc1nnc(SCc2cnc(-c3ccc(C(C)C)cc3)s2)n1C	1.5*	-2	2	-3	6.0*	12*
O=C(CN1CCC(NC(=O)C2CC2)CC1)Nc1cccc(F)c1	0.9*	.	0	0	5	1
COc1ccc(OCc2cc(C(=O)N3CCN(CC(=O)N(C)C)CC3)no2)c(Cl)c1	-1	.	0	1	0	-1
CCc1ccc(C(=O)CSc2nc3ccccc3c(=O)[nH]2)cc1	-1	-1	0	-3	1	5
O=C(COC(=O)/C=C/c1ccc(Cl)cc1Cl)NCc1ccco1	-2	9.7*	1	0	1	0
CCOC(=O)c1ccc2c(c1)nc(SCC(=O)c1ccco1)n2CC	-1	-3	1	0	-1	2
CCCC(=O)N(Cc1cc2cc(OC)ccc2[nH]c1=O)c1ccccc1OC	-1	.	1	0	0	0
CCOC(=O)c1nc2c(=O)n(C)c(=O)n(C)c2n(C)c1=O	-1	.	1	-1	-1	0
CCCOc1ccc(-c2nc(=S)[nH][nH]2)cc1	-1	2	2	4.5*	3	6
CNS(=O)(=O)c1ccc(CNC[C@H]2O[C@@H](n3ccc(N)nc3=O)[C@H](O)[C@@H]2O)cc1	-1	.	-1	4.6*	-1	-1
O=C(NCc1ccc(Cl)cc1Cl)c1ccccn1	-1	3	-1	0	-2	0
COc1cccc(NC(=O)c2ccc(OC(F)(F)F)cc2)c1	0	.	1	2	3	11*
Cc1cc(N=Nc2ccccc2)cc(C)c1NC(=O)C(F)(F)F	0	.	3	5.1*	2	9
